Measured values as given in ChEMBL document CHEMBL3988442, “University of Dundee, Small-Polar-MMV Screening Library” (2021).
Among all 48,000 compounds or so, about 13,000 (27%) showed an effect of 50% or more. The list shows a part of the results.

These compounds were tested on Wolbachia pipientis (assay: Anti-Wolbachia Cell-Based Screen). Details: 5 µM.
Format: functional
Set-up: scale not given: in the data most compounds retested in dose-response had high values

| SMILES | Percent Effect [%] |
| --- | --- |
| O=C(O)C(F)(F)F.O=C(O)C(F)(F)F.O=c1ccc2c(n1Cc1cccnc1)CCN(C1CCOC1)CC2 (stereo unspecified) | 2.129 |
| O=C(C1=CCCC1)N1C[C@@H]2COC[C@]2(COCc2ccncc2)C1 | 94.55 |
| CC(C)(C)c1ncc(C(=O)NCCS(N)(=O)=O)s1 | -2.112 |
| COCCN(CC1CCCN(C2Cc3ccccc3C2)C1)C(=O)COC (stereo unspecified) | -1.224 |
| COCCN(CCC#N)S(=O)(=O)c1ccc(F)cc1F | 3.199 |
| O=C(O)C(F)(F)F.O=C([C@H]1CN(Cc2ccc(F)cc2)C[C@H]2OCC[C@@H]12)N1CCCO1 | 1.984 |
| CS(=O)(=O)N1C[C@@H]2CC[C@H](C1)N(CCC(=O)NCc1ccco1)C2 | 6.139 |
| Cc1nc(CN2CCN(C(=O)c3sccc3C3CC3)CC2)cs1 | -3.645 |
| CN(C)C(=O)CN1CCOCC2(CCN(CC3CCOCC3)CC2)C1.O=C(O)C(F)(F)F.O=C(O)C(F)(F)F | 8.025 |
| N#Cc1cccc(CNC(=O)NC2CCN(CC(F)F)CC2)c1 | -0.5422 |
| NC(=O)CN1CCC2(CC1)CC(=O)c1ccc3ccccc3c1O2 | 103.8 |
| CCC(NC(=O)c1cnc(N(C)C)nc1C)c1ccc(S(C)(=O)=O)cc1 (stereo unspecified) | -15.6 |
| O=C(Cn1ccc(=O)cc1)NCc1ccc2sccc2c1 | -4.934 |
| Cn1ccc(C(=O)N2C[C@@H]3CN(CC4CC4)CCO[C@@H]3C2)n1.O=C(O)C(F)(F)F | -13.66 |
| CC(C)c1nc2n(n1)CC(NCc1nnc(C(C)C)o1)CC2 (stereo unspecified) | 2.327 |
| O=C(O)C(F)(F)F.O=C(O)C(F)(F)F.O=C(O)C(F)(F)F.c1ccc(COC[C@H]2CC[C@H]3[C@H](CCN3Cc3cccnc3)O2)nc1 | -5.696 |
| COC(=O)c1ccc(F)c(S(=O)(=O)Nc2ccc(C(N)=O)cc2)c1 | 8.532 |
| Nc1ccc(CC2CCCN(Cc3c[nH]cn3)C2)nn1 (stereo unspecified) | 105.7 |
| CN1CCN(C(=O)N2CC[C@@](O)(c3ccccc3)[C@H]3CCCC[C@@H]32)CC1 | -18.77 |
| Cc1cc(C(=O)N2CCc3ncnc(-c4cnn(C)c4)c3CC2)no1 | 110.1 |
| O=C(O)c1cc(-c2ccoc2)cc(S(=O)(=O)NCc2ccccn2)c1 | 3.348 |
| Cc1nc(C)n(CC2CN(CCc3ccccc3Cl)CCO2)n1 (stereo unspecified) | -35.87 |
| CC(=O)c1cccc(NC(=O)Cn2cnc(-c3ccccc3)cc2=O)c1 | -1.653 |
| CN(C)C(=O)C1CCN(C2CCN(CC3CCC3)CC2)CC1.O=C(O)C(F)(F)F.O=C(O)C(F)(F)F | 115.1 |

| SMILES | Percent Effect [%] |
| --- | --- |
| CN(C)C(=O)N1Cc2ccccc2C2(CCN(C3CCOCC3)CC2)C1 | -2.498 |
| Cn1ncc(NC(=O)c2noc3c2CCCC3)c1C(N)=O | 112.2 |
| COc1ccc(CNCc2ccnc(N3CCCCC3)c2)cc1OC | 4.647 |
| O=C1NCCN1C1CCN(CCc2cccs2)CC1 | 3.932 |
| Fc1ccc(CN2CCC(F)(F)C3(CCN(c4cnccn4)C3)C2)cc1.O=C(O)C(F)(F)F.O=C(O)C(F)(F)F (stereo unspecified) | 95.57 |
| CCC(C)N(Cc1ccsc1)C(=O)c1ccc2[nH]nnc2c1 (stereo unspecified) | 109 |
| Cc1oc(CN(C)C(=O)c2ccc(C(F)(F)F)cc2)cc1C(=O)O | -14.62 |
| CCOc1cc(C)c(-c2cc(N)[nH]n2)cc1OCC | 103.8 |
| Cc1noc(C)c1CN(C)Cc1cnc(N2CCOCC2)nc1 | -2.338 |
| N[C@H]1CN(C(=O)c2ccc3[nH]c(CO)nc3c2)C[C@@H]1c1ccccc1 | 103.3 |
| O=C(c1cnc2c(cnn2C2CCCC2)c1)N1CCN(CCO)CC1 | 107.7 |
| COC(=O)c1cccc(OCCn2nc(-c3cccs3)oc2=O)c1 | 2.853 |
| Cc1nnc(CN2CCC(Oc3ccc(F)cc3)CC2)o1 | -12.54 |
| COc1cc(CN(C)C(=O)NCC(=O)NC(C)C)ccc1SC | -30.2 |
| CCN1CCCC(O)(CNCc2ccncc2)C1 (stereo unspecified) | 6.912 |
| Cc1nc2n(n1)CC(NCC(=O)NCCC1=CCCCC1)CC2 (stereo unspecified) | 18.92 |
| Cc1cc(C)n(CC2CCCN2C(=O)c2ccc(C(N)=O)cn2)n1 (stereo unspecified) | -1.212 |
| Cc1ccc(CN(C)C(=O)CN2CCCC2c2cnn(C)c2)cc1 (stereo unspecified) | -7.848 |
| O=C(O)C(F)(F)F.O=C(c1ccc2[nH]ccc2c1)N1Cc2nc(CN3CCCCC3)oc2C1 | -9.773 |
| Cc1nnc([C@H]2CC[C@@H]3[C@@H](CCN3CC3CCOCC3)O2)o1 | -4.928 |
| CN(C)S(=O)(=O)N1C[C@H]2CCC[C@@]2(COCC2CCOCC2)C1 | -9.423 |
| Cc1cc(C(O)CCNC(=O)COc2ccccc2F)c(C)o1 (stereo unspecified) | 1.741 |
| CCN1CCCCC1C(=O)N1CCC(OCCOC)CC1 (stereo unspecified) | 73.16 |
| Cc1cc(C)n(CC2CCCN2CC(=O)N(C)Cc2cnn(C)c2)n1 (stereo unspecified) | 3.257 |

| SMILES | Percent Effect [%] |
| --- | --- |
| CC(C)(N)C(=O)N1CCC(c2nccnc2Oc2ccccc2F)CC1 | 77.45 |
| CN(C)C1CCN(C(=O)c2n[nH]c3c2CCN(CC2CCC2)C3)CC1 | 111.2 |
| CCN1CC2(CCN(C(=O)C3CSC(C)(C)C(=O)N3)CC2)CC1=O (stereo unspecified) | -12.94 |
| O=C(NCCc1ccsc1)Nc1cccnc1N1CCCC1 | 0.6987 |
| Cc1ccc(C)c2c(O)cc(CN[C@H]3CCCCNC3=O)nc12 | -6.417 |
| Cc1nc(CNC(=O)Nc2ccc3c(ccn3CCN(C)C)c2)no1 | -28.14 |
| O=S(=O)(Nc1ccc(N2CCOCC2)cc1)c1cccc(F)c1 | 2.423 |
| CCc1cnc(C)nc1NCc1nc(COC)no1 | 13.28 |
| COCc1n[nH]c2c1CN(C(=O)c1ccncc1)C2.O=C(O)C(F)(F)F | -2.458 |
| Cc1occc1C(=O)N1Cc2nccn2CC(CN2CCOCC2)C1.O=C(O)C(F)(F)F (stereo unspecified) | -15.88 |
| CC(C)OCCC(=O)Nc1cc(C(=O)N(C)C(C)C)ccc1Cl | -18.48 |
| COc1ccc(-c2ccc(C(=O)NCCCC(N)=O)c(F)c2)c(F)c1 | -2.164 |
| CCN(Cc1noc(C)n1)C(=O)C(c1ccccc1C)N(C)C (stereo unspecified) | 20.53 |
| Cc1cc(C)c2nc(CN3CC[C@@H](O)C3)cc(O)c2c1 | -21.84 |
| N#CCCN(Cc1cccnc1)C(=O)c1ccn(-c2ccccc2)n1 | 1.241 |
| O=C(NCC1CCOCC1)c1cc(-c2cccnc2)c2cnccc2n1 | 94.41 |
| COCc1noc(Cn2ccc3ncccc3c2=O)n1 | 1.423 |
| CCO[C@@H]1CO[C@@]2(CCCN(Cc3scnc3C)C2)C1.O=C(O)C(F)(F)F | -0.3895 |
| O=C(CCCn1cncn1)N1CCCC1c1nc(-c2ccccc2)no1 (stereo unspecified) | 16.9 |
| CS(=O)(=O)N1CCO[C@@H]2CN(C(=O)c3ccnnc3)C[C@@H]2C1 | 110.1 |
| CCO[C@@H]1CC[C@H]2[C@H]1OCCN2C(=O)CC1=CCCCC1 | 124.5 |
| Cc1ncc(CN2Cc3ccccc3O[C@]3(CC[C@H](CO)CC3)C2)cn1.Cl | -8.047 |
| COc1cc(CN2CCN(CC3CC3)[C@@H]3CS(=O)(=O)C[C@@H]32)cc(OC)c1 | -1.299 |
| CN1CCN(C2COC3(CCN(c4ccc(C#N)cc4)CC3)C2)CC1.O=C(O)C(F)(F)F (stereo unspecified) | 99.27 |

| SMILES | Percent Effect [%] |
| --- | --- |
| CN(C(=O)COc1ccc(F)cc1)[C@@H]1CC[C@@H](n2ccnc2)[C@@H]1O | 128.1 |
| Cc1nc(N2CCC3(CCOC3)C2)c2cc[nH]c2n1 (stereo unspecified) | 96.01 |
| COc1c(C2CCCN2C(=O)c2cccn2C)c(C)nn1C (stereo unspecified) | -5.9 |
| Cc1cc(C)n(C2CN(CC(O)c3ccc4c(c3)OCO4)C2)n1 (stereo unspecified) | -2.648 |
| NC(=O)c1cc(C2CCCN(C(=O)CCc3cscn3)C2)n[nH]1 (stereo unspecified) | 0.5679 |
| O=C(NC[C@H]1OC[C@@H](NC2COC2)[C@@H]1O)C1CCCC1 | -18.2 |
| CCOc1ccc(N(C)Cc2nc(C)c(C)o2)cc1 | 2.822 |
| COCCNC(=O)Cn1c(-c2ccc(F)cc2)nc(C)c(CCO)c1=O | 103.8 |
| CC(C)CN1C[C@H]2CCN(c3ncccn3)CC[C@H]2S1(=O)=O.O=C(O)C(F)(F)F | -7.419 |
| CNC(=O)C1(C)CN(c2nnc(C)c3ccccc23)CCO1 (stereo unspecified) | 101.8 |
| CS(=O)(=O)N1CCCC12CCN(Cc1ccoc1)CC2 | 99.65 |
| CCc1nc(CN(C)C2CCN(Cc3ccc(C#N)cc3F)C2)no1 (stereo unspecified) | 1.706 |
| COc1ccc(S(=O)(=O)Nc2cccnc2-n2cncn2)c(C)c1 | -3.562 |
| CN(Cc1ccsc1)C(=O)CN1CCOC(Cn2cncn2)C1 (stereo unspecified) | 122.3 |
| Cc1cc(C(=O)N2CCN(c3nc4c(C(C)C)cccc4s3)CC2)on1 | 114.6 |
| Cc1cc(C)c(C(=O)NC(CN2CCCC2)c2ccccc2)c(=O)[nH]1 (stereo unspecified) | 1.71 |
| O=C(O)C(F)(F)F.O=C(c1ccccn1)N1CCn2cnc(COCC3CC3)c2C1 | 22.66 |
| CCCN1CCCC2(CCN(c3nccc(OC)n3)C2)C1=O (stereo unspecified) | 1.241 |
| CCC(NC1CCCC1)c1ccc(S(C)(=O)=O)cc1 (stereo unspecified) | 102.8 |
| O=C(NCCCc1ccc(F)cc1)c1ccc(N2CCOCC2)cc1 | -12.9 |
| CNC(=O)c1ccc(-c2ccc(CNC(=O)COC)cc2)nc1C | 125.2 |
| Cn1ncc2c1NC(=O)CC2c1ccc(O)cc1 (stereo unspecified) | 38.62 |
| CCOC(=O)C1CN(C(=O)C2CCOCC2)Cc2ncn(CC)c21 (stereo unspecified) | 3.509 |
| Cn1cccc1-c1cc(C(=O)N2CCCC2c2cccnc2)[nH]n1 (stereo unspecified) | -7.739 |
